Results as given in PubChem BioAssay (NCI).
The panel holds about 83,000 compounds, 20% with a hit somewhere; the sample as a whole holds those more often.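 Treatment: one concentration, 48 hours, 96-well format. Scoring: percent growth, with anything below 10 considered active.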 Values without a mark were called inactive. Activity calls are given as the source filed them.

Key:
Assay in all cases: NCI-60 one-dose screen, 48 h (100 = growth as untreated, 0 = no growth, -100 = all killed)
Conditions in all cases: 10 µM unless noted
SR leukemia = tested on: SR leukemia
RPMI-8226 leukemia = tested on: RPMI-8226 leukemia
OVCAR-8 ovarian = tested on: OVCAR-8 ovarian
OVCAR-5 ovarian = tested on: OVCAR-5 ovarian
OVCAR-4 ovarian = tested on: OVCAR-4 ovarian
SK-OV-3 ovarian = tested on: SK-OV-3 ovarian
IGROV1 ovarian = tested on: IGROV1 ovarian
OVCAR-3 ovarian = tested on: OVCAR-3 ovarian
HS 578T breast = tested on: HS 578T breast
NCI/ADR-RES ovarian = tested on: NCI/ADR-RES ovarian
T-47D breast = tested on: T-47D breast
BT-549 breast = tested on: BT-549 breast
SW-620 colon = tested on: SW-620 colon
MCF7 breast = tested on: MCF7 breast
HCT-116 colon = tested on: HCT-116 colon
HCC-2998 colon = tested on: HCC-2998 colon
KM12 colon = tested on: KM12 colon
MDA-MB-435 melanoma = tested on: MDA-MB-435 melanoma

SMILES	growth (SR leukemia)	growth (RPMI-8226 leukemia)	growth (OVCAR-8 ovarian)	growth (OVCAR-5 ovarian)	growth (OVCAR-4 ovarian)	growth (SK-OV-3 ovarian)	growth (IGROV1 ovarian)	growth (OVCAR-3 ovarian)	growth (HS 578T breast)	growth (NCI/ADR-RES ovarian)	growth (T-47D breast)	growth (BT-549 breast)	growth (SW-620 colon)	growth (MCF7 breast)	growth (HCT-116 colon)	growth (HCC-2998 colon)	growth (KM12 colon)	growth (MDA-MB-435 melanoma)
N/C(=N\C(N)=N\c1nc2ccccc2s1)c1cccc(F)c1	48.4% [5 µM]	84.4% [5 µM]	98.9% [5 µM]	102% [5 µM]	133% [5 µM]	93.9% [5 µM]	68.4% [5 µM]	101% [5 µM]	93.7% [5 µM]	86.3% [5 µM]	74.6% [5 µM]	96.7% [5 µM]	97.2% [5 µM]	85.8% [5 µM]	89.3% [5 µM]	112% [5 µM]	99.9% [5 µM]	–
COC[C@]12CCC(C)(C)C[C@H]1C1=CC[C@@H]3[C@@]4(C)CCCNC(C)(C)[C@@H]4CC[C@@]3(C)[C@]1(C)CC2	-55% (active)	-34.8% (active)	52.2%	5.67% (active)	-18.9% (active)	75.9%	-54.4% (active)	-46.9% (active)	-44.6% (active)	-88% (active)	28.8%	–	-61.6% (active)	-71% (active)	-89.6% (active)	-91.2% (active)	-25.6% (active)	-76.3% (active)
COc1ccc2c(c1)c(CC(=O)[Se]CC#N)c(C)n2C(=O)c1ccc(Cl)cc1	3.49% (active)	20.5%	6.34% (active)	-13.6% (active)	27.7%	34%	-14.3% (active)	13.9%	28.3%	-13.8% (active)	22.4%	75.9%	-32.7% (active)	17.3%	-46.7% (active)	-4.68% (active)	-5.24% (active)	–
Cn1ccnc1C(=O)/C=C/c1ccc(CNC(=O)c2ccc(S(F)(F)(F)(F)F)cc2)cc1	4.16% (active)	-10.9% (active)	26.4%	22.4%	35.6%	66.8%	16.7%	16.8%	23%	12.2%	25%	–	9.31% (active)	13.3%	-17.1% (active)	11.5%	–	55.5%
COc1cc(-c2nn(C(C)(C)C)cc2-c2ccnc(NCCCNS(=O)(=O)c3cccc(F)c3)n2)ccc1Cl	50.6%	51.8%	89.3%	80.5%	45.8%	102%	48.9%	85%	80.3%	74.5%	69.5%	–	89.7%	71.3%	52.4%	103%	80.3%	77.9%
COc1ccc(-c2nc3ccc(-c4nnc(SCC(=O)Nc5ccc(C(=O)/C=C/c6ccc(Cl)cc6)cc5)o4)cc3[nH]2)cc1	68.2%	79.9%	105%	99.4%	103%	112%	87.2%	113%	90.6%	107%	92.8%	98.2%	97%	78%	100%	115%	103%	–
Cn1ccnc1C(=O)/C=C/c1ccc(CNC(=O)c2ccc(Cl)cc2)cc1	4.17% (active)	-13.7% (active)	24.6%	11%	37.9%	43.1%	12.2%	17%	28.1%	10.4%	34%	–	9.22% (active)	10.5%	-1.09% (active)	13.1%	9.07% (active)	22.6%
CCn1c(SCC(=O)Nc2cccc(C(=O)/C=C/c3ccc(Br)cc3)c2)nc2ccccc2c1=O	74.3%	5.53% (active)	96.4%	95.8%	93%	106%	86.8%	90.7%	98.3%	89.6%	90.7%	–	80.9%	21.5%	28.4%	95.3%	96.5%	99.2%
CC(=O)Nc1cccc(Nc2nc(N[C@@H](C)c3ccccc3)c3ccccc3n2)c1	-43.4% (active)	-30.9% (active)	39%	18.6%	17.5%	53.6%	18.4%	13%	1.68% (active)	-0.0139% (active)	58.4%	–	20.4%	8.63% (active)	6.47% (active)	-6.49% (active)	22.9%	-48.9% (active)
Cc1noc(C)c1CSc1nc2ccccc2n1-c1ccccc1	69.7%	95.8%	102%	89%	69.1%	116%	77%	114%	102%	97.3%	93.8%	87.5%	94.5%	94.9%	92.9%	112%	101%	–
COc1ccc(S(=O)(=O)NCCCNc2nccc(-c3cn(C(C)(C)C)nc3-c3ccc(Cl)c(OC)c3)n2)cc1	48.8%	84.7%	87.9%	90.3%	58.9%	103%	57.9%	97.5%	82.9%	87.8%	77.3%	–	99.3%	82.4%	66.6%	124%	93%	89.6%
C#CCC#CCN1CCC[C@H]1C(=O)NCC(=O)OC	118%	113%	99.1%	107%	97.3%	101%	104%	114%	117%	96%	94.8%	–	113%	99.4%	104%	106%	103%	105%
COc1cc2nc(Cl)nc(Nc3cccc(C4=Nc5c(N)nc(N)nc5NC(c5ccc6c(c5)OCO6)C4)c3)c2cc1OC (stereo not drawn)	10.3%	41.7%	68.2%	112%	97%	112%	77.6%	63.5%	82.7%	93.1%	68.9%	76.8%	76.9%	54%	55.3%	74.6%	46.8%	–
O=C(/C=C/c1ccc(F)cc1)c1ccc(O)cc1	24.4%	23.9%	98.4%	103%	106%	110%	114%	83.6%	107%	106%	93.9%	103%	81.4%	30.3%	-44.1% (active)	112%	59.3%	–
NC/C(=C/F)COc1ccc2nc(NCc3cccnc3)oc2c1	101%	120%	102%	113%	86.6%	110%	86.4%	122%	99.5%	111%	103%	–	96.7%	89.3%	96.4%	117%	103%	102%
CC(C)(O)c1cncc(-c2ccc3ncnc(NCc4ccccc4)c3c2)c1	92.2%	84.6%	102%	62.5%	77.3%	110%	34.2%	83.8%	73.2%	103%	64.2%	–	98.9%	58.5%	97.8%	92.8%	101%	92.3%
O=C(NNc1nc2cc(F)c(F)cc2n2c(CN3CC4CNCC4C3)ccc12)c1ncccn1 (stereo not drawn)	1.34% (active)	18.7%	7.54% (active)	40%	21.6%	7.21% (active)	14.9%	34.6%	71.5%	62.3%	13.8%	28.1%	22.6%	9.66% (active)	11.7%	24.7%	19.2%	–
